# TRAIL sens C8 – caspase-8 TRAIL sensitization | NB7+C8 cells + TRAIL, ATPlite viability luminescence | inhibition (viability loss, TRAIL sensitization), % at 10 µM | hit rate 1% among 360,000;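 active = compounds causing at least 50% loss of cell viability in the single-dose screen, relative to plate controls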
# HSP90 inh – HSP90 refolding inhibition in rabbit reticulocyte lysate. luciferase refolding luminescence, 3 h. inhibition, % at 5.6 µM. hit rate 0.91% among 290,000;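 active = inhibition above the screen-wide mean plus 3 SD, computed separately per campaign, cut at about 16% in these data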;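 note: 0% = DMSO wells and 100% = 60 µM geldanamycin wells; inhibitors lower the luminescence because luciferase stays unfolded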
# PPC-1+TRAIL kill – kills PPC-1 cancer cells in the presence of TRAIL. PPC-1 cells + TRAIL, ATPLite viability luminescence. cell killing (% activity), % at 4 µM or 5 µM. hit rate 0.41% among 220,000;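 active = cell killing above 50% in the first pass at 4 µM, then a duplicate retest at 5 µM averaging 50% or more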;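 note: plate controls were cells with TRAIL plus DMSO for no effect and medium-only wells lacking cells for full effect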
# STAT1 inh – STAT1 signaling inhibition | AID 920 | NIH 3T3 STAT1-luciferase reporter, IFN-gamma, luminescence | hit rate 0.35% among 200,000 | inhibition, % at 5.5 µM;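 active = inhibition above a set limit, the mean inhibition across all tested compounds plus 3 SD, cut at about 34% in these data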;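 note: 0% = IFN-gamma with DMSO and 100% = IFN-gamma with 300 µM nifuroxazide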
# HSF1 inhib – HSF1 inhibition; AID 2098; hit rate 0.77% among 300,000; NIH3T3-HGL HSE-luciferase, MG132-induced, luminescence 8 h; active compounds read low; activity change, negative = inhibition, % at 7.5 µM (by protocol);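 active = more than half of replicate wells show activity change below -50%, luminescence cut by over half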;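 note: luciferase reports HSF-1 transcriptional activity via heat shock element; 0% = median of DMSO wells and -100% = zero luminescence signal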
# STAT3 inh – STAT3 signaling inhibition; U3A cells, IL-6 STAT3-luciferase reporter, luminescence; host cell line lacks STAT1; inhibition, % at 5.5 µM; hit rate 0.89% among 190,000; AID 862;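 active = inhibition above the mean inhibition across all screened compounds plus 3 SD, cut at about 44% in these data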;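 note: 0% = DMSO only wells and 100% = 100 µM nifuroxazide control wells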
# HSP90 inh confirm – HSP90 inhibition, confirmation assay; hit rate 64% among 2,300; AID 1846; shares compounds with HSP90 inh; inhibition, % at 5.9 µM; rabbit reticulocyte lysate, luciferase refolding luminescence, 3 h; in the data active = inhibition above about 18%;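 note: 0% = vehicle wells and 100% = reference inhibitor wells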
# FLuc counter – firefly luciferase inhibition, HSP90 counter-screen. hit rate 48% among 2,300. shares compounds with HSP90 inh. purified native firefly luciferase, luminescence. inhibition, % at 5.9 µM;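 active = inhibition above the mean inhibition of all tested sample wells plus 3 SD, cut at about 10% in these data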;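 note: 0% = DMSO with luciferase and 100% = wells lacking luciferase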
# Target sequence (P08659 whole entry, looked up): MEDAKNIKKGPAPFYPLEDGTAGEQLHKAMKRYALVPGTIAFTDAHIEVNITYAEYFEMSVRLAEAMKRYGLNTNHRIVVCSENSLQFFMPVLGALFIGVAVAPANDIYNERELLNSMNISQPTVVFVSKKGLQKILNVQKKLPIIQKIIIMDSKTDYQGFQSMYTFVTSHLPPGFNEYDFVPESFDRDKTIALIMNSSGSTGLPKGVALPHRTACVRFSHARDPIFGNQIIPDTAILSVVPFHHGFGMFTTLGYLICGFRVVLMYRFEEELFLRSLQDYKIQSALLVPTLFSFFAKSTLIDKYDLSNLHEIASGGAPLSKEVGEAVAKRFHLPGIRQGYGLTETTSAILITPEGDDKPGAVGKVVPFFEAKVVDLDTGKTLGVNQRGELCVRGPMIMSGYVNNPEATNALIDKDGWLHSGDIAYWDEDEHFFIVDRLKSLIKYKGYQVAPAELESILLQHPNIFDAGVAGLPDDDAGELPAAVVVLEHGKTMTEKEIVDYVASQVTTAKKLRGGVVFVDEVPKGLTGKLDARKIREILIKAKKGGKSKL
# * marks the source's active call; other numbers are inactive results; nt = not tested or not shown. In the library only some 2.4% were active in any assay of this set; here they are far more common.
SMILES,TRAIL sens C8,HSP90 inh,PPC-1+TRAIL kill,STAT1 inh,HSF1 inhib,STAT3 inh,HSP90 inh confirm,FLuc counter
O=C(NC1=NCCS1)C1COc2ccccc2O1 (stereo not given),42.5,78.7*,28.8,76.6*,-50.8*,98.8*,92.1*,81.0*
O=C(O)c1ccc(N/N=C/c2ccc3c(c2)OCO3)cc1,30.6,81.8*,4.1,93.1*,-70.7*,79.8*,93.6*,88.0*
O=C(O)c1ccc(Oc2c(C(F)(F)F)oc3cc(O)ccc3c2=O)cc1,14.8,31.3*,23.0,7.3,-1.6,0.9,1.0,-3.2
COc1ccc(/C=C(/C(=O)NCc2ccccc2)c2ccccc2)cc1,5.2,0.4,-3.0,-8.5,-10.1,-8.1,nt,nt
COc1nc(C)cc(C)c1S(=O)(=O)c1ccccc1,3.9,18.1*,nt,nt,-4.3,nt,-6.1,-8.1
Cc1csc(NC(=O)c2ccc(C)o2)n1,7.0,7.9,14.8,-17.1,-13.8,-3.5,nt,nt
O=C(O)c1cc(N/N=C/c2ccc3c(c2)OCCO3)ccc1Cl,-13.0,39.3*,5.7,47.7*,nt,-27.6,87.3*,81.7*
Cc1cccc(OCCCC(=O)Nc2ccc(S(=O)(=O)Nc3ncccn3)cc2)c1C,0.0,25.1*,nt,nt,-3.9,nt,0.7,-5.3
COc1ccccc1NC(=O)C(C)OC(=O)C1CCN(S(=O)(=O)c2ccc(C)c(C)c2)CC1 (stereo not given),6.5,nt,nt,nt,6.8,nt,nt,nt
COc1ccc(N(/N=C2\Sc3ccccc3C2=O)C(C)=O)cc1,6.8,19.6*,4.7,-54.8,26.3,5.5,73.1*,-18.9
c1ccc(C2=NNC(=NCc3ccc4c(c3)OCO4)SC2)cc1,-4.7,1.1,12.6,-3.0,9.7,-12.1,nt,nt
Cc1[nH]c2ccccc2c1C(=O)NS(=O)(=O)Nc1ccc(Cl)cc1,1.3,18.3*,1.9,1.6,11.6,-5.2,0.6,-2.2
NNC(=S)NC1CC2CC1C1C=CCC21 (stereo not given),-9.0,24.8*,23.4,nt,-54.0*,nt,-3.8,-9.6
CN(C)C(=O)c1cccc(-c2cccc(-c3nc(C(=O)NCc4ccccc4)cc4c3[C@H](CCO)N(S(=O)C(C)(C)C)C4)c2)c1 (stereo not given in full),-3.9,nt,nt,nt,nt,nt,nt,nt
Nc1cccc2c1C(=O)N(CCOc1ccccc1F)C2=O,-0.6,29.6*,nt,nt,70.1,nt,51.4*,45.3*
Cc1nc2nc(C)c(CCC(=O)NCc3ccc4c(c3)OCO4)c(C)n2n1,4.5,0.3,4.4,8.0,-12.8,-3.8,nt,nt
Cc1ccc(-c2nc(-c3ccncc3)no2)cc1C,26.8,21.0*,nt,nt,29.4,nt,29.0*,25.1*
O=C(O)c1cc(N/N=C/c2ccc3c(c2)OCO3)ccc1Cl,-2.7,46.6*,17.1,18.7,-6.9,-16.4,82.6*,53.7*
O=C(O)c1ccccc1NC(=O)c1cc2ccccc2oc1=O,4.1,23.1*,nt,nt,12.6,nt,1.9,-6.4
Cc1ccc(S(=O)(=O)/N=C2\C=C(NS(=O)(=O)c3ccccc3)C(=O)c3ccccc32)c(C)c1,1.5,nt,nt,nt,nt,nt,nt,nt
Cc1cccc(Oc2ccc(NC(=O)c3ccccc3C(=O)O)cc2)c1C,6.1,-4.3,12.6,7.9,-0.6,0.2,nt,nt
CN(c1ccccc1)S(=O)(=O)c1ccc(-c2ccccc2)cc1,5.5,-2.1,nt,nt,2.6,nt,nt,nt
Cc1ccc(CNC(=O)C2CCC(=O)N2C2CCCCC2)cc1 (stereo not given),-10.1,-1.1,5.9,-2.7,-9.8,7.3,nt,nt
CCc1ccc(OC2(C)CCN(Cc3ccc4c(c3)OCCO4)C2)cc1 (stereo not given),1.2,nt,nt,nt,nt,nt,nt,nt
C=CCOC(=O)c1sc(NC(=O)c2ccc(OC)cc2)nc1C,0.9,54.6*,11.1,-8.3,-9.4,20.1,60.3*,-10.9
SMILES,TRAIL sens C8,HSP90 inh,PPC-1+TRAIL kill,STAT1 inh,HSF1 inhib,STAT3 inh,HSP90 inh confirm,FLuc counter
COCc1nnc(NC(=O)COc2ccc3c(c2)OCO3)s1,11.5,2.0,nt,nt,5.3,nt,nt,nt
COC(=O)[C@@]12C[C@@H](CC(=O)N3CCCC3)C(=O)N(Cc3cccc4ccccc34)C1=CCC(C)(C)C2,0.8,nt,nt,nt,nt,nt,nt,nt
O=C1/C(=C/N(C(=O)c2ccco2)c2ccc(Br)cc2)Sc2ccccc21,56.9*,17.4*,15.2,-29.5,13.7,2.1,57.2*,60.7*
O=C(O)c1ccccc1C(=O)Nc1cccc([N+](=O)[O-])c1,11.0,-0.8,12.6,nt,22.7,nt,nt,nt
COc1cccc(/C=C/C(=O)Nc2cccc(C(C)=O)c2)c1OC,49.0,-4.3,28.2,-17.4,12.9,4.9,nt,nt
Cc1ccc(CN2C(=O)C(F)(F)Oc3ccc(C)cc32)cc1,-10.3,nt,nt,nt,nt,nt,nt,nt
COc1ccc2c(C)c(C(=O)NCC(C)O)oc2c1OC (stereo not given),12.6,9.1,-5.6,10.4,0.3,4.3,nt,nt
CCOc1ccc(OCc2cccc(C(=O)N3CCOCC3)c2)cc1,65.2*,61.0*,42.8,82.2*,nt,96.5*,70.0*,73.1*
O=C(CSc1nc(-c2ccccc2)nc2ccccc12)Nc1nccs1,-6.8,21.6*,21.5,2.6,nt,22.9,5.8,2.3
COc1ccc(C(CC(=O)O)NC(C)=O)cc1OC (stereo not given),8.8,18.0*,6.3,-1.6,-4.2,2.9,4.4,-7.5
CC(=O)Nc1ccc(-c2cc(NC(C)=O)n(-c3ccccc3)n2)cc1,8.2,3.1,10.1,11.7,-6.6,14.2,nt,nt
C/C(=N/NC(=O)CN(c1ccccc1)S(=O)(=O)c1ccccc1)c1ccccc1O,35.2,-0.2,nt,nt,-0.6,nt,nt,nt
CC1(C(=O)NS(=O)(=O)c2ccc(C#N)cc2)CCN1C(=O)Cc1ccc(Cl)cc1Cl (stereo not given),7.2,nt,nt,nt,nt,nt,nt,nt
CC(=O)OCC(=O)[C@@]1(OC(C)=O)[C@@H](C)C[C@H]2[C@@H]3C[C@H](F)C4=CC(=O)C=C[C@]4(C)[C@@]3(F)[C@@H](O)C[C@@]21C,11.6,-1.6,-6.9,-20.7,-40.9,3.2,nt,nt
COC(=O)[C@@]12C[C@@H](CC(=O)N3CCCC3)C(=O)N(Cc3ccc4c(c3)OCO4)C1=CCC(C)(C)C2,-2.0,nt,nt,nt,nt,nt,nt,nt
Cc1cc(Br)cn2c(Cc3ccccc3)c(-c3ccc(C#N)cc3)nc12,3.9,nt,nt,nt,nt,nt,nt,nt
COc1ccc(OCc2cccc(C(=O)NN)c2)cc1,33.5,43.9*,26.1,65.2*,-65.7*,97.8*,54.1*,30.3*
CN(CC(=O)NCCc1ccc(S(N)(=O)=O)cc1)S(=O)(=O)c1cccc2nsnc12,2.7,0.8,nt,nt,-10.7,nt,nt,nt
COc1ccc(C(C[N+](=O)[O-])c2c(C)[nH]n(-c3ccccc3)c2=O)cc1 (stereo not given),-18.2,26.5*,nt,nt,7.1,nt,50.5*,-9.5
C=C(CN(C)C)C(=O)c1ccc(OC2OC(COC(C)=O)C(OC(C)=O)C(OC(C)=O)C2OC(C)=O)cc1 (stereo not given),46.8,nt,nt,nt,nt,nt,nt,nt
COc1ccccc1NS(=O)(=O)NC(=O)c1c(C)[nH]c2ccccc12,-3.6,-4.0,nt,nt,0.9,nt,nt,nt
Cc1ccc(C(=O)Nc2cccc(-c3ccc(N4CCOCC4)nn3)c2)cc1,43.6,nt,nt,nt,15.9,nt,nt,nt
COc1ccc(OC)c(C(O)c2ncc(-c3ccc(C(F)(F)F)cc3)[nH]2)c1 (stereo not given),0.3,nt,nt,nt,nt,nt,nt,nt

# Screening data: PubChem, several laboratories
